FMDV antiviral: High Throughput Screening for Foot and Mouth Disease Virus Antivirals; Potency, µM (series often up to 57.9 µM), actives largely listed as inhibitors; FMDV antiviral cell-based qHTS; hit rate 1.2% among 410,000; AID 1159524, 2015; calls by dose curve; tested in HEK293T cells; also: read-out not given here; nearly all actives have a fitted effect of over 45% in size
Giardia FBPA inh: qHTS Assay for Inhibitors of Fructose-1,6-bisphosphate Aldolase from Giardia Lamblia. A8B2U2. purified Giardia FBPA. Potency, µM (series often up to 59.6 µM), usual class: inhibitors. hit rate 0.71% among 290,000; also: nearly all actives have a fitted effect of over 55% in size
Target sequence (A8B2U2 whole entry, looked up): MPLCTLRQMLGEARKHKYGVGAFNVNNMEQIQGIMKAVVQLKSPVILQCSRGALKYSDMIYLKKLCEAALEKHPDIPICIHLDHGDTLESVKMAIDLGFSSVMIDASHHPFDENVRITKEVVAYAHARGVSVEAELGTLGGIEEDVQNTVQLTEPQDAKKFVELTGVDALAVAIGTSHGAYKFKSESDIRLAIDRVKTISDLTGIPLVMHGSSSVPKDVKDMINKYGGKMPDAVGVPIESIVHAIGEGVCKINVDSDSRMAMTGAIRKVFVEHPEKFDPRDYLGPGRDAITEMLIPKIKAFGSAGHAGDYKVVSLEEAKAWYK
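40 nM FBPA preincubated 10 min at RT with compound (up to 57.5 uM final), then substrate plus GAPDH/TPI/NAD/arsenate coupling and diaphorase/resazurin added. Fluorescence read after 20 min at RT, 525/598 nm.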
HCMV inh: qHTS Assay for inhibitors of the human cytomegalovirus (HCMV). HFF cells, HCMV-luciferase reporter, 72 h; hits give low values. activity change, negative = inhibition, % at 57.5 µM. hit rate 4.5% among 410,000. AID 1259415, 2018; in the data active = activity change below about -60%; inconclusive = no clear call, values can overlap the other calls; inactive = above about -39%
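Steps: HFFs plated, 16 h 37C; compounds added; HCMV-luciferase added to MOI 1 PFU/cell; 72 h 37C; OneGlo reagent, 5 min room temperature; luminescence read, normalized to controls.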
VACV Venus inh: qHTS for Stage-Specific Inhibitors of Vaccinia Orthopoxvirus: Venus Reporter Primary qHTS; Vaccinia virus Venus reporter expression, fluorescence; Potency, µM (highest dose often 36.5 µM), most hits filed as inhibitors; hit rate 0.46% among 330,000; AID 720580, 2013; calls by dose curve; tested in A549 cells; also: nearly all actives have a fitted effect of over 30% in size
HCV inh: qHTS Assay for Inhibitors of Hepatitis C Virus (HCV). Huh7.5.1 HCVcc-Cre infection, luciferase reporter, 44 h. Potency, µM (titrated, usually from 41.8 µM), actives largely listed as inhibitors. hit rate 3.4% among 340,000. AID 651820, 2012
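Reporter virus HCVcc-Cre (~0.5 moi) infects cells exposed to compound; seeding density 1,000 cells/well with 4 h settling beforehand. Luminescence, 15 sec read, taken 44 h post-infection following a 15 min RT substrate incubation.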
Vaccinia mCherry: qHTS for Stage-Specific Inhibitors of Vaccinia Orthopoxvirus: mCherry Reporter Primary qHTS | Vaccinia virus mCherry reporter infection, fluorescence | Potency, µM (top dose mostly 36.5 µM), most hits filed as inhibitors | hit rate 0.63% among 310,000; calls by dose curve; tested in A549 cells; also: nearly all actives have a fitted effect of over 35% in size
Large screens that a line does not name were inactive. A selection: hits, their analogues and other compounds. The true share with any hit is near 7.5%. Unless noted, calls follow the shape of the dose curve; as a rule, active = well fitted curve in the direction sought with a large enough effect; inconclusive = small, poorly fitted or top-dose-only effect, or another doubt; inactive = no such curve, though single readings can be large; an effect the other way counts as inactive or inconclusive.

Cn1c(=O)cnc2cnc(Oc3ccccc3)nc21	none (no result: HCMV inh, VACV Venus inh, HCV inh, Vaccinia mCherry)
CC(C)C(=O)N1CCN(c2ccc(NC(=O)COc3ccccc3[N+](=O)[O-])cc2)CC1	FMDV antiviral 15.8µM, HCMV inh inconclusive, HCV inh inconclusive
CC(=O)/C(=C/Nc1ccc(Oc2ccccc2)cc1)c1ccccc1	HCMV inh -77
Nc1c2c(nc3ccccc13)N(C1CCCCC1)CC2	Giardia FBPA inh inconclusive, VACV Venus inh inconclusive, HCV inh 0.316µM, Vaccinia mCherry inconclusive
COc1ccc(CCNc2ncnc3onc(C)c23)c(OC)c1	FMDV antiviral 13µM, HCMV inh inconclusive, Vaccinia mCherry inconclusive (no result: Giardia FBPA inh, HCV inh)
Nc1ccc(-c2c3ccc(=O)cc-3oc3cc(O)ccc23)cc1C(=O)O	none
COc1ccc(CCN2CC(C(=O)NCCCc3ccncc3)CCC2=O)cc1 (stereo not given)	none (no result: Giardia FBPA inh, HCV inh)
Cc1cccc(NC(=S)N2CCN(S(=O)(=O)c3ccccc3)CC2)c1	HCMV inh inconclusive, Vaccinia mCherry inconclusive (no result: Giardia FBPA inh)
Cn1ncc(Cl)c1C(=O)N1CCN(S(=O)(=O)c2cccs2)CC1	none (no result: Giardia FBPA inh)
Cc1cc(C)n(-c2nc(NCCCN(C)C)c3c4c(sc3n2)COC(C)(C)C4)n1	VACV Venus inh inconclusive, Vaccinia mCherry inconclusive
COc1cc(-c2cccc([C@H]3[C@@H]4C=CC[C@@H](C)[C@@H]4C(=O)N3Cc3ccccc3)c2)cc(OC)c1OC	VACV Venus inh inconclusive, HCV inh 10µM
Cc1ccc2c(c1)c1c(c(=O)n(-c3ccccc3)c(=O)n1Cc1ccccc1C)n2C	Vaccinia mCherry inconclusive (no result: Giardia FBPA inh, HCV inh)
C/C(=N/NS(=O)(=O)c1ccc(C)cc1C)c1c[nH]c2ccccc12	HCMV inh inconclusive, HCV inh inconclusive, Vaccinia mCherry 5µM
Cc1ccc(C(=O)NC(C#N)=C(Cl)Cl)cc1	FMDV antiviral inconclusive, HCMV inh -99, HCV inh 6.3µM, Vaccinia mCherry inconclusive
c1cc(CNc2ccc3c(c2)OCO3)ccn1	Giardia FBPA inh inconclusive
COc1ccc([C@@H]2CC=C(C(=O)O)[C@H](c3cccc(Cl)c3)N2S(=O)(=O)c2ccccc2C)cc1	none (no result: Giardia FBPA inh)
CN(C)c1ccc(/C=C/c2ccc3ccccc3n2)cc1	FMDV antiviral 6.3µM, HCV inh inconclusive (no result: HCMV inh)
Cc1ccc(/C=C/C(=O)Nc2ccc(Oc3ccccc3)cc2)o1	VACV Venus inh inconclusive, HCV inh 11µM, Vaccinia mCherry inconclusive
CC(Oc1cccc(Cl)c1)C(=O)Nc1cc(S(=O)(=O)N2CCOCC2)ccc1N1CCCCC1 (stereo not given)	FMDV antiviral inconclusive, HCV inh 22µM (no result: Giardia FBPA inh)
